The source of these data is PubChem BioAssay AID488969 (Vanderbilt High Throughput Screening Facility, 2010).

Whole data set: some 110,000 compounds, median “z-score” near -0.1, cut for the highest 2% near 2. What follows is part of a selection rich in the highest values, with near analogues and random picks from the rest. The source made the active and inactive calls.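 Rule for the calls: active = z-score in the third read window above 3 or below -3; inactive = the rest.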

The test deals with Metabotropic glutamate receptor 8 (Rattus norvegicus) (UniProt P70579). Nature of the test: rat mGluR8 modulators via GIRK flux, primary screen, cell-based, thallium flux, HTS (AID 488969). The settings on record: HEK293 rat mGluR8, GIRK (G protein-gated inwardly rectifying potassium channel) thallium flux, FluoZin2; at 10 µM; stronger effect = higher value; submaximal glutamate (EC20) added with thallium.
Chain of Metabotropic glutamate receptor 8 (Rattus norvegicus) (P70579 whole entry, looked up): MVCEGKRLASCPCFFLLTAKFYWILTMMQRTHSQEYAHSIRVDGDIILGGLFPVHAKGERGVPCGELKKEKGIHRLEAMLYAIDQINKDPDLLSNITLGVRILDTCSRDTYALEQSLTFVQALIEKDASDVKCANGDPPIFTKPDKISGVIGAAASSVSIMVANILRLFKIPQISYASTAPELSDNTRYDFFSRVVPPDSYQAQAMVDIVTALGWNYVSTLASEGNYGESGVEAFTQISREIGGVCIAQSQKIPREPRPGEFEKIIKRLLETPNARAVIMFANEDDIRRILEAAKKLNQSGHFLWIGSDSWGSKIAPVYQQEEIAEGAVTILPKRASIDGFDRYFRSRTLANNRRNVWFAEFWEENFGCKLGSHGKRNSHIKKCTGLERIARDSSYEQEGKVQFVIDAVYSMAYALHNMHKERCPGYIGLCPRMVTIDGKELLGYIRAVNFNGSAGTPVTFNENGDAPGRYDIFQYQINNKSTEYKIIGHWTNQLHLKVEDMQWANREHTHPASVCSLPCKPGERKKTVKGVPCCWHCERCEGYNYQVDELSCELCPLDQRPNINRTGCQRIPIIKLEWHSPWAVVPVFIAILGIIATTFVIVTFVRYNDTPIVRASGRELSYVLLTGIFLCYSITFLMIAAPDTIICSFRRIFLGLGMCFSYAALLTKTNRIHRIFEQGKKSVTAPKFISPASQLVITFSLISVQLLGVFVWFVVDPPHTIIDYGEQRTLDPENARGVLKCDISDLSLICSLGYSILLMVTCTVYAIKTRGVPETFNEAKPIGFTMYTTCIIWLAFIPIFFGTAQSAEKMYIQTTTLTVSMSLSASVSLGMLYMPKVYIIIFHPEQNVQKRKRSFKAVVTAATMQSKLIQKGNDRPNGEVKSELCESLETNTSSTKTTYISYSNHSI
As to `O=C(N/N=C/c1ccc([N+](=O)[O-])s1)c1ccccc1Br`, the z-score was -0.301.

In turn, `CS(=O)(=O)N(CC(=O)N1CCN(c2ccccc2)CC1)c1cc(C(F)(F)F)ccc1Cl` had a z-score of -0.525.

`CC(=O)C1CCN(Cc2ccccc2)CC1` had a z-score of -0.262.

Consider `CC(C)C(NS(=O)(=O)c1cccc2nsnc12)C(=O)NCc1ccc2c(c1)OCO2` (stereo not given), for which the z-score was -0.269.

The compound `O=C1c2ccccc2CC1(Cc1ccccc1)Cc1ccccc1` had a z-score of -0.201.

The compound `COC(CNC(=O)Cn1ncc2ccsc2c1=O)OC` returned a z-score of -0.112.

As for `COc1ccccc1-n1c(SCC(=O)N2CCc3ccccc32)nc2c(c1=O)SCC2`, the z-score is -0.558.

`Cc1c(NC(=O)CCC2CCCCC2)c(=O)n(-c2ccccc2)n1C` displayed a z-score of 2.9.

`CCCC(=O)n1nc(-c2cccnc2)nc1N` registered a z-score of 0.575.

`NS(=O)(=O)c1ccc(N2N=C(c3ccccc3)CC2c2cccc(F)c2)cc1` (stereo not given) displayed a z-score of 0.17.

`O=C(Nc1nnc(-c2ccc(Cl)cc2)o1)c1nc2ccccc2s1`: the z-score was 4.07 (active).

Compound `CCCn1c(N)c(C(=S)NC(=O)C2CC2)c(=O)n(C)c1=O` showed a z-score of 0.941.

`CCN(CC)CCCn1c(C)cc2c(c1=O)C(c1ccccc1)C(C#N)=C(N)O2` (stereo not given) gave a z-score of 0.538.

For the compound `CCOC(=O)CSc1c(-c2ccccc2)c2cc(Cl)ccc2[nH]c1=O`, the z-score is -0.516.

Compound `Cc1ccccc1C(=O)NC(=S)Nc1ccc(Cc2ccncc2)cc1` gave a z-score of -0.501.

In the case of `Cc1cccc(-n2ncc3c(NCCc4ccc(S(N)(=O)=O)cc4)ncnc32)c1`, the z-score was 8.89 (active).

`COc1cccc(C2c3c(oc4ccccc4c3=O)C(=O)N2CCCN(C)C)c1OC` (stereo not given): the z-score was -0.0845.

On to `CCOC(=O)C1=C(c2ccccc2)OC(N)=C(C#N)C1C1CCCCC1` (stereo not given), for which the z-score is -0.435.

`Cc1ccc(OCc2n[nH]c(=S)n2C2CCCCC2)cc1` gave a z-score of -1.04.

In turn, `COc1cc(Cn2ccnc2)c(OC)cc1Cn1ccnc1` returned a z-score of -0.198.

`CCCC12CN3CCN(CC(C3)/C1=N\NC(=O)Nc1ccccc1)C2`: the z-score is -0.242.

In turn, `COc1cccc(-c2nnc(SCc3nc4ccccc4s3)n2C)c1` showed a z-score of -0.34.

As to `CN(C(=S)NC(=O)CCCOc1ccc(Cl)cc1Cl)c1ccccc1`, the z-score was 4 (active).

Take `O=C(NNC(=O)c1sccc1-n1cccc1)c1ccc(Cl)cc1`: the z-score is 3.06 (active).

As to `CC(C)(C)C1CCC2(CC1)Nc1cccc3cccc(c13)N2`, the z-score is 4.88 (active).

Compound `COC(=O)CSc1nc2ncccc2[nH]1` registered a z-score of 2.69.

Take `COCCn1c(=S)[nH]c2ncccc2c1=O`: the z-score worked out at 0.35.

For the compound `O=C1c2cccc3cccc(c23)C(=O)N1CCN1CCN(C(=S)Nc2ccc(F)cc2)CC1`, the z-score was -0.203.

On to `CC(=O)OC1COC(n2ccc3cc([N+](=O)[O-])ccc32)C(OC(C)=O)C1OC(C)=O` (stereo not given), for which the z-score came to 0.0746.

As for `CCn1c(-c2csc(-c3ccc(Cl)cc3)n2)n[nH]c1=S`, the z-score turned out to be 1.31.

`CC1=C(C(N)=O)C(c2cccnc2)n2nc(-c3cccc(Cl)c3)nc2N1` (stereo not given): the z-score was determined as 0.192.

`O=C(Nc1cccc2ccccc12)N1CCN(c2ccccc2)CC1`: the z-score is -0.177.

With `CCC(C)n1c(=S)[nH]c2c(sc3ccc([N+](=O)[O-])cc32)c1=O` (stereo not given), the z-score is 9.11 (active).

Turning to `COCCn1c(=S)[nH]c2cc(C(=O)N3CCN(c4ccc(F)cc4)CC3)ccc2c1=O`, the z-score was 4.3 (active).

On to `Cc1cccc(OCc2nnc(SCC(=O)N3CCc4ccccc43)n2C)c1`, for which the z-score worked out at 2.88.

The compound `N#C/C(=C\c1ccccc1)C(=O)Nc1cc(S(=O)(=O)N2CCOCC2)ccc1N1CCCC1` displayed a z-score of -0.0157.

In turn, `CSc1ccccc1C(=O)Nc1cccc(C(C)O)c1` (stereo not given) gave a z-score of 0.209.

On to `CCCCOc1ccc(NC(=O)C2CC=CCC2C(=O)O)cc1` (stereo not given), for which the z-score amounted to -0.0643.

The compound `COc1ccc(N(C)S(=O)(=O)c2cccc(C(=O)OCC(=O)Nc3sc4c(c3C#N)CCCCC4)c2)cc1` registered a z-score of 0.379.

Compound `O=C(NC(=S)N1CCN(c2ccc(F)cc2)CC1)C12CC3CC(CC(C3)C1)C2` returned a z-score of 2.89.

For the compound `CC(=Nc1ccccc1)C1=C(O)CCCC1=O`, the z-score is -0.104.

With `CN(C)C(=O)c1snnc1-c1ccccc1`, the z-score was -0.386.

As for `COc1ccc(C)cc1S(=O)(=O)N(C)CC(=O)NC1CCCC1`, the z-score is -0.639.

`CC(C)(C)c1ccc(C(=O)NC(=S)NCC2CCCO2)cc1` (stereo not given) showed a z-score of 1.62.

Consider `CC(C)(C)c1cc(NC(=O)COC(=O)c2ccc3c(=O)n4c(nc3c2)CCC4)n(-c2ccccc2)n1`, for which the z-score is -0.264.

As to `COc1ccc(C)c(S(=O)(=O)Nc2ccc(OCC(=O)O)cc2)c1`, the z-score worked out at 0.2.

`COCCCn1c(SCC(=O)N2CCc3ccccc32)nnc1-c1ccco1` had a z-score of -0.129.

For `COC(=O)c1sccc1NC(=O)CSc1ccccc1NS(=O)(=O)c1ccc(F)cc1`, the z-score is 0.941.

`COc1ccc(C(=O)C2CCN(C(=O)c3ccc(C)cc3)CC2)cc1` returned a z-score of -0.285.

Consider `COC(=O)N/N=C/c1cc(C)n(-c2cccc3ccccc23)c1C`, for which the z-score is 0.0823.

Compound `CCC(C)n1c(SCC(=O)Nc2cc(C)on2)nc2ccccc2c1=O` (stereo not given) registered a z-score of 0.0932.

The compound `Clc1ccccc1CN1CCC(Cc2ccccc2)CC1` displayed a z-score of -0.0513.

`COc1ccc2nc(SC(C(=O)c3ccccc3)c3ccccc3)nc(C)c2c1` (stereo not given): the z-score was 0.574.

On to `O=C(Cn1c(=O)oc2cc(S(=O)(=O)N3CCCCCC3)ccc21)NC1CCCCCCC1`, for which the z-score was -0.034.

`Cn1ncc2cc(NC(=S)NC(=O)c3ccccc3)ccc21` displayed a z-score of 2.21.

In turn, `O=c1c2ccccc2[nH]c(=S)n1CC1CCCO1` (stereo not given) came in with a z-score of 0.302.

In the case of `Cn1c(SCc2nc(-c3ccc(Cl)cc3)no2)nnc1-c1ccco1`, the z-score was found to be 0.0893.

In turn, `O=C(NCc1ccc2c(c1)OCO2)C1CC(c2ccccc2O)=NO1` (stereo not given) displayed a z-score of 0.36.

Regarding `O=C(N/N=C/c1ccc(Cl)cc1)Nc1ccccc1`, the z-score was -0.0155.

Take `CSCSC1=C(C#N)C(c2ccc(Cl)cc2)C(C(C)=O)=C(C)N1` (stereo not given): the z-score was 3.87 (active).

The compound `Cc1c(C(N)=O)sc2ncn(CC(=O)OC(C)C)c(=O)c12` yielded a z-score of 0.619.

Regarding `CCOc1ccccc1C(=O)N[C@H](C(=O)Nc1nc2c(s1)CCCC2)C(C)C`, the z-score was 0.39.

For the compound `CCOc1ccc(N/C(=C(/C(Cl)=C(Cl)Cl)[N+](=O)[O-])n2cncn2)cc1`, the z-score was -0.895.

Consider `Cc1ccc(S(=O)(=O)Nc2cc(C(F)(F)F)ccc2N2CCOCC2)cc1`, for which the z-score stood at 0.266.

In turn, `CC(=O)Nc1ccc(C(=O)N/N=C/c2cccnc2)cc1` registered a z-score of -0.709.

Compound `Cc1ccc(-n2c(=S)[nH]c3sc4c(c3c2=O)CCc2ccccc2-4)cc1` gave a z-score of 2.33.

With `CCCCOc1ccc(Br)cc1/C(C)=N/NC1=NCCN1`, the z-score is 1.54.

On to `COc1ccc(NS(=O)(=O)c2ccc(Br)s2)cc1OC`, for which the z-score came to 2.11.

`O=C(CSc1nc2ccccc2c(=O)n1Cc1ccco1)NCc1ccco1`: the z-score was -0.352.

Regarding `CCCCOc1ccc(/C=N/NC(=S)Nc2cc(C)ccc2C)cc1`, the z-score was 1.19.
